# Laboratory results published in the supplement of paper PMC10681739.
# Columns and labels:
# ETS1 [1] = molecular target: T1, ETS1 (UniProt P14921); experiment: ETS1 binding intensity (PBM fluorescence), ETS1 alone (arbitrary fluorescence units); higher = stronger binding; settings: ETS1 concentration 1 nM; RUNX1 concentration 0 nM
# T1 sequence: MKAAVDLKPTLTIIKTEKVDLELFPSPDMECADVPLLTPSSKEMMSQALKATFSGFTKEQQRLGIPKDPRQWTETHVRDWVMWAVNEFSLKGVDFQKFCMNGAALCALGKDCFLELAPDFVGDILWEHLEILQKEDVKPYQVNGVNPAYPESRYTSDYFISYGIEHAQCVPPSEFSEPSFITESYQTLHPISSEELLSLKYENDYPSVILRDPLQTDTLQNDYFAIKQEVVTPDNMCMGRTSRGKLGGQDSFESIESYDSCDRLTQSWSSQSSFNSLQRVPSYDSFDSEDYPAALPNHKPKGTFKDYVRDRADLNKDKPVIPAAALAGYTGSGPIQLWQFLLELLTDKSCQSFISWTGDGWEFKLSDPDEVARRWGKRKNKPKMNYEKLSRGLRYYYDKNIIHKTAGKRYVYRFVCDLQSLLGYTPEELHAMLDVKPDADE
# RUNX1 [2] = molecular target: RUNX1 (UniProt Q01196); experiment: RUNX1 binding intensity (PBM fluorescence), RUNX1 alone (arbitrary fluorescence units); higher = stronger binding; settings: RUNX1 concentration 2 nM; ETS1 concentration 0 nM
# Description: (§1)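 Cooperative gcPBM on 36-bp genomic probes with neighbouring ETS1 and RUNX1 sites. Recombinant human RUNX1 (2 nM) was incubated alone or with ETS1 (25 nM) and detected with anti-RUNX1 antibody plus Alexa488 secondary. Values are medians over 4 replicate spots; the RUNX1+ETS1 data were normalised to the RUNX1-only data. The probes sit in constant array flanks that are not printed.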
# ETS1 [3] = molecular target: T1, ETS1; experiment: ETS1 binding intensity (PBM fluorescence) in presence of RUNX1, normalised to ETS1-only experiment (arbitrary fluorescence units); higher = stronger binding; settings: ETS1 concentration 1 nM; RUNX1 concentration 25 nM
# RUNX1 [4] = molecular target: RUNX1 (UniProt Q01196); experiment: RUNX1 binding intensity (PBM fluorescence) in presence of ETS1, normalised to RUNX1-only experiment (arbitrary fluorescence units); higher = stronger binding; settings: RUNX1 concentration 2 nM; ETS1 concentration 25 nM
# Description: as §1
# 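Throughout, for RUNX1 binding intensity (PBM fluorescence) in presence of ETS1, normalised to RUNX1-only experiment: Full-length recombinant human ETS1 or RUNX1 bound to double-stranded 36-bp genomic probes on microarrays, detected by protein-specific primary antibody and Alexa488 secondary, spot fluorescence as median of four replicate spots.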
# 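Throughout, for RUNX1 binding intensity (PBM fluorescence), RUNX1 alone: Full-length recombinant human RUNX1 bound to double-stranded 36-bp genomic probes on a high-density microarray, scored as Alexa488 fluorescence per spot via anti-RUNX1 antibody, median of four replicate spots.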
# RUNX1, sequence (Q01196 whole entry): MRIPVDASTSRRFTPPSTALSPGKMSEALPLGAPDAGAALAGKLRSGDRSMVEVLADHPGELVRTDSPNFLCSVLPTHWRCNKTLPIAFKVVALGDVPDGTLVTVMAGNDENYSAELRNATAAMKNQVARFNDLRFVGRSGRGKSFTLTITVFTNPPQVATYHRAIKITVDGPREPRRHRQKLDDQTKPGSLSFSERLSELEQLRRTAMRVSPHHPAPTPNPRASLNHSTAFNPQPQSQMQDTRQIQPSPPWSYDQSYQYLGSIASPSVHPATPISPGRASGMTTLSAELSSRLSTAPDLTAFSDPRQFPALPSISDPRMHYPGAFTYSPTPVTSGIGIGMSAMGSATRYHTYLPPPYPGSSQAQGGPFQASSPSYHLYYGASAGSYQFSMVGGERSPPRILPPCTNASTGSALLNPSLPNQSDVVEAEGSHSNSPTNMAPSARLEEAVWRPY
sequence,measurement,setting,value
GGAGGAAGAGGAGGATGTGGTGAGCCGCTCCCCGCC,ETS1 binding intensity,ETS1 [1],923
same,RUNX1 binding intensity,RUNX1 [2],782
same,ETS1 binding intensity,ETS1 [3],1870
same,RUNX1 binding intensity,RUNX1 [4],1260
TCCCTAAGTCACATCCTGTGGGCAAAGGCCCTAGCA,ETS1 binding intensity,ETS1 [1],880
same,RUNX1 binding intensity,RUNX1 [2],769
same,ETS1 binding intensity,ETS1 [3],935
same,RUNX1 binding intensity,RUNX1 [4],1570
TTTATCATGAATGCAGGATGTGGGCAAACTCATGAC,ETS1 binding intensity,ETS1 [1],2860
same,RUNX1 binding intensity,RUNX1 [2],814
same,ETS1 binding intensity,ETS1 [3],5910
same,RUNX1 binding intensity,RUNX1 [4],1140
GAGCCGGAAGTGAAGGAGGGCTTGTGGGAGATGGAG,ETS1 binding intensity,ETS1 [1],2710
same,RUNX1 binding intensity,RUNX1 [2],713
same,ETS1 binding intensity,ETS1 [3],3090
same,RUNX1 binding intensity,RUNX1 [4],1210
GAGTGACTGCTAACGGATGTGTGGTTTCTTTAGTTT,ETS1 binding intensity,ETS1 [1],2000
same,RUNX1 binding intensity,RUNX1 [2],926
same,ETS1 binding intensity,ETS1 [3],6590
same,RUNX1 binding intensity,RUNX1 [4],1470
TGAGTCACAGAGACAGGATGTGGTGCAGGGGGTATT,ETS1 binding intensity,ETS1 [1],7580
same,RUNX1 binding intensity,RUNX1 [2],718
same,ETS1 binding intensity,ETS1 [3],13500
same,RUNX1 binding intensity,RUNX1 [4],1030
GATGCTCTAACAGGAAGTGGGTTAAGGAGCTGCACT,ETS1 binding intensity,ETS1 [1],12200
same,RUNX1 binding intensity,RUNX1 [2],673
same,ETS1 binding intensity,ETS1 [3],14100
same,RUNX1 binding intensity,RUNX1 [4],2390
TTACAATCATTTCCTCTCTGTGGTTTGGTGACAAAT,ETS1 binding intensity,ETS1 [1],722
same,RUNX1 binding intensity,RUNX1 [2],1620
same,ETS1 binding intensity,ETS1 [3],2000
same,RUNX1 binding intensity,RUNX1 [4],3180
CCGGGCTGCGGAAGGCGGGAACTCTGCGGTTCGCGG,ETS1 binding intensity,ETS1 [1],484
same,RUNX1 binding intensity,RUNX1 [2],861
same,ETS1 binding intensity,ETS1 [3],2650
same,RUNX1 binding intensity,RUNX1 [4],1090
ACCCACCCGGAAGTCCTCCTGGCCCACAAGCTCCGC,ETS1 binding intensity,ETS1 [1],2360
same,RUNX1 binding intensity,RUNX1 [2],992
same,ETS1 binding intensity,ETS1 [3],2270
same,RUNX1 binding intensity,RUNX1 [4],1630
CTTATCTTCTTCCTGTGAGCTGTGTGTGGGTGGCTC,ETS1 binding intensity,ETS1 [1],489
same,RUNX1 binding intensity,RUNX1 [2],942
same,ETS1 binding intensity,ETS1 [3],397
same,RUNX1 binding intensity,RUNX1 [4],1580
CCGCGAGCCGTCACTTCCTGTGGGCTGGGCCGAGCC,ETS1 binding intensity,ETS1 [1],1910
same,RUNX1 binding intensity,RUNX1 [2],924
same,ETS1 binding intensity,ETS1 [3],2470
same,RUNX1 binding intensity,RUNX1 [4],1940
GCACTGTGGGAGGAAGTGGGTATGTGGTGAGCTCTT,ETS1 binding intensity,ETS1 [1],1650
same,RUNX1 binding intensity,RUNX1 [2],856
same,ETS1 binding intensity,ETS1 [3],4990
same,RUNX1 binding intensity,RUNX1 [4],1560
ACCCCGGAAGTGTGGGCGCGGCTGCGGTTTAACCCG,ETS1 binding intensity,ETS1 [1],2640
same,RUNX1 binding intensity,RUNX1 [2],2220
same,ETS1 binding intensity,ETS1 [3],15900
same,RUNX1 binding intensity,RUNX1 [4],8200
CAGGCACACATCCGGGAGCGGCCTGCGCCGCAAGGC,ETS1 binding intensity,ETS1 [1],608
same,RUNX1 binding intensity,RUNX1 [2],773
same,ETS1 binding intensity,ETS1 [3],661
same,RUNX1 binding intensity,RUNX1 [4],1560
GAAATGAAGGCCGGATGTCAGTAACCACAAACGAGC,ETS1 binding intensity,ETS1 [1],7620
same,RUNX1 binding intensity,RUNX1 [2],1040
same,ETS1 binding intensity,ETS1 [3],47500
same,RUNX1 binding intensity,RUNX1 [4],11000
CAGATTCCCGGAAAGGGGGACATGTAGCCGCAAAAG,ETS1 binding intensity,ETS1 [1],509
same,RUNX1 binding intensity,RUNX1 [2],815
same,ETS1 binding intensity,ETS1 [3],1990
same,RUNX1 binding intensity,RUNX1 [4],1040
TTGGTGACCTCTTCCTGTCCGCTGTGGTGTTGTTAC,ETS1 binding intensity,ETS1 [1],1080
same,RUNX1 binding intensity,RUNX1 [2],841
same,ETS1 binding intensity,ETS1 [3],1240
same,RUNX1 binding intensity,RUNX1 [4],2350
CTTGTTCTATTTCCTGTTTGTGGTGAGTGACTGTCT,ETS1 binding intensity,ETS1 [1],4300
same,RUNX1 binding intensity,RUNX1 [2],1520
same,ETS1 binding intensity,ETS1 [3],8610
same,RUNX1 binding intensity,RUNX1 [4],3140
GTTCTCAGCTTCCTGTTCACAGAGAAACCTCAGACA,ETS1 binding intensity,ETS1 [1],1370
same,RUNX1 binding intensity,RUNX1 [2],946
same,ETS1 binding intensity,ETS1 [3],1560
same,RUNX1 binding intensity,RUNX1 [4],1390
CAAAGGTTAAATGCAGGATGTGGTTTCTGCAGACTC,ETS1 binding intensity,ETS1 [1],2750
same,RUNX1 binding intensity,RUNX1 [2],922
same,ETS1 binding intensity,ETS1 [3],25400
same,RUNX1 binding intensity,RUNX1 [4],3990
CTGAAAAACCGGAAGTGGGTGGTTTGAAACGTAAAT,ETS1 binding intensity,ETS1 [1],18000
same,RUNX1 binding intensity,RUNX1 [2],776
same,ETS1 binding intensity,ETS1 [3],20800
same,RUNX1 binding intensity,RUNX1 [4],4130
AGTAGGATGGGAGGAAGTGGTTTGTAAGAGGAGGAC,ETS1 binding intensity,ETS1 [1],1780
same,RUNX1 binding intensity,RUNX1 [2],769
same,ETS1 binding intensity,ETS1 [3],2740
same,RUNX1 binding intensity,RUNX1 [4],1480
GTAAAAGAGGAAGTAACACCTCCTTGCGGTTGAGAC,ETS1 binding intensity,ETS1 [1],1450
same,RUNX1 binding intensity,RUNX1 [2],1020
same,ETS1 binding intensity,ETS1 [3],6840
same,RUNX1 binding intensity,RUNX1 [4],3280
GCACTCGGATGTTGGCCGTAGTTGTGGTTATAGTTG,ETS1 binding intensity,ETS1 [1],464
same,RUNX1 binding intensity,RUNX1 [2],1010
same,ETS1 binding intensity,ETS1 [3],1090
same,RUNX1 binding intensity,RUNX1 [4],1110
GGCAGCCGGCTTCCGGCTGTGGGTGGTGCGGGGGAC,ETS1 binding intensity,ETS1 [1],1370
same,RUNX1 binding intensity,RUNX1 [2],676
same,ETS1 binding intensity,ETS1 [3],1820
same,RUNX1 binding intensity,RUNX1 [4],1540
CAGCAGCACCTGCATCCGCTGCGGGAGTCCGAGCCG,ETS1 binding intensity,ETS1 [1],515
same,RUNX1 binding intensity,RUNX1 [2],778
same,ETS1 binding intensity,ETS1 [3],491
same,RUNX1 binding intensity,RUNX1 [4],1030
CCCCTCGCCCTTCCGCATTGCGGGTTACTTCGGTTG,ETS1 binding intensity,ETS1 [1],521
same,RUNX1 binding intensity,RUNX1 [2],1900
same,ETS1 binding intensity,ETS1 [3],591
same,RUNX1 binding intensity,RUNX1 [4],3510
GTAAACTAGCTCTTCCGGTCTGTGGCCCTCACAGGA,ETS1 binding intensity,ETS1 [1],2840
same,RUNX1 binding intensity,RUNX1 [2],824
same,ETS1 binding intensity,ETS1 [3],3250
same,RUNX1 binding intensity,RUNX1 [4],1500
CCCTTCCGCGTGGGTTGCACCTGCTAACCACAGAGC,ETS1 binding intensity,ETS1 [1],329
same,RUNX1 binding intensity,RUNX1 [2],1090
same,ETS1 binding intensity,ETS1 [3],866
same,RUNX1 binding intensity,RUNX1 [4],1600
GTATGGGAAGTGATCTGGCTGCAAACCGCAAGAGAG,ETS1 binding intensity,ETS1 [1],549
same,RUNX1 binding intensity,RUNX1 [2],4520
same,ETS1 binding intensity,ETS1 [3],2730
same,RUNX1 binding intensity,RUNX1 [4],7290
GACCAGGCGAGAGGATGTGGGTATGAGGGAGGAGCT,ETS1 binding intensity,ETS1 [1],819
same,RUNX1 binding intensity,RUNX1 [2],835
same,ETS1 binding intensity,ETS1 [3],1640
same,RUNX1 binding intensity,RUNX1 [4],1090
TGGTTTCTCACTGGCGGATGTGGGTGGGTCGCCTCC,ETS1 binding intensity,ETS1 [1],4130
same,RUNX1 binding intensity,RUNX1 [2],723
same,ETS1 binding intensity,ETS1 [3],6390
same,RUNX1 binding intensity,RUNX1 [4],1100
ACCTGAGCAGGAAGTAGCTGAGGTCGCGGTGCAGCA,ETS1 binding intensity,ETS1 [1],2940
same,RUNX1 binding intensity,RUNX1 [2],730
same,ETS1 binding intensity,ETS1 [3],3750
same,RUNX1 binding intensity,RUNX1 [4],1080
TGACATGGCTTCCGCCTTGGGCTTTGTGGTCTCCCA,ETS1 binding intensity,ETS1 [1],513
same,RUNX1 binding intensity,RUNX1 [2],890
same,ETS1 binding intensity,ETS1 [3],1150
same,RUNX1 binding intensity,RUNX1 [4],1760
CCAGCCCAGGAAACAAGGAACCCCAAAGCCACAGGA,ETS1 binding intensity,ETS1 [1],392
same,RUNX1 binding intensity,RUNX1 [2],828
same,ETS1 binding intensity,ETS1 [3],579
same,RUNX1 binding intensity,RUNX1 [4],979
AACCTAGAAAAGGAAGCTGCGGTTTTTCAGGGTATG,ETS1 binding intensity,ETS1 [1],697
same,RUNX1 binding intensity,RUNX1 [2],8830
same,ETS1 binding intensity,ETS1 [3],6430
same,RUNX1 binding intensity,RUNX1 [4],12300
ATTTAGGAGGAAGTTTCCAGTACCACAACCTCACAG,ETS1 binding intensity,ETS1 [1],430
same,RUNX1 binding intensity,RUNX1 [2],868
same,ETS1 binding intensity,ETS1 [3],709
same,RUNX1 binding intensity,RUNX1 [4],788
AACCTCCGACTTCCGGCCGCGCAGCGGTGGGCTGAG,ETS1 binding intensity,ETS1 [1],3900
same,RUNX1 binding intensity,RUNX1 [2],678
same,ETS1 binding intensity,ETS1 [3],4280
same,RUNX1 binding intensity,RUNX1 [4],1970
CGCCGGCTCCCGGATGTTGTGGGGATCAGCGCCCGC,ETS1 binding intensity,ETS1 [1],3270
same,RUNX1 binding intensity,RUNX1 [2],771
same,ETS1 binding intensity,ETS1 [3],3760
same,RUNX1 binding intensity,RUNX1 [4],1260
